# Screening results (PubChem BioAssay)
# VACV Venus inh: vaccinia inhibition (Venus reporter); Potency, µM (series often up to 36.5 µM), for the others: at the top dose activity change, negative = inhibition, most hits filed as inhibitors; hit rate 0.46% among 330,000; Vaccinia virus Venus reporter expression, fluorescence; AID 720580; calls by dose curve; tested in A549 cells; also: nearly all actives have a fitted effect of over 30% in size
# HCV inh: inhibitors of hepatitis C virus infection; Huh7.5.1 HCVcc-Cre infection, luciferase reporter, 44 h; Potency, µM (doses to about 41.8 µM), for inactives: top-dose activity change, negative = inhibition, actives largely listed as inhibitors; hit rate 3.4% among 340,000; AID 651820; active = well fitted inhibition curve with a large enough effect; inconclusive = small, poorly fitted or top-dose-only effect, or another doubt; inactive = no such curve, though single readings can be large or run the other way
#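 Antiviral activity was scored by luciferase reporter output from cells infected with HCVcc-Cre (~0.5 moi) in presence of compound, 44 h infection period, cells seeded 1,000/well 4 h prior.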
# VACV mCherry inh: inhibitors of vaccinia virus infection (mCherry reporter signal); Potency, µM (top dose mostly 36.5 µM), for the others: at the highest dose activity change, negative = inhibition, most hits filed as inhibitors; hit rate 0.63% among 310,000; Vaccinia virus mCherry reporter infection, fluorescence; calls by dose curve; tested in A549 cells; also: nearly all actives have a fitted effect of over 35% in size
# Numbers without * were called inactive; i = inactive; u = inconclusive; x = not tested or not shown; [ ] = remark or other dose. Only some compounds are listed: those with a hit (about 3.3% of all), similar ones and a draw of the others. % is scaled to controls: 0 for no effect and ±100 for the full control effect; potency is read from the fitted curve at half-maximal effect.
SMILES,VACV Venus inh,HCV inh,VACV mCherry inh
COc1cc(C(=O)Nc2ccccc2N2CCCCC2)cc(OC)c1OC,-15%,u,i
CCn1c(Cc2cccs2)nnc1SCC(=O)Nc1ccc(OC)c(OC)c1,-16%,-22%,-18%
Cc1cc(NCc2ccccc2)n2ncc(-c3ccccc3)c2n1,9%,u,12%
COc1ccc(NC(=O)CC2C(=O)N(c3cccc(OC)c3)C(=O)N2Cc2cccnc2)cc1 (stereo not drawn),-6%,x,-3%
CN(C)c1ccc(CNc2ncnc3sccc23)cc1,-17%,1.8µM*,-24%
CCN(CC)c1ccc(/C=N/NC(=O)OC)c(O)c1,-12%,-20%,x
COc1ccc(-c2csc(NC(C)=O)n2)cc1OC,u,u,-27%
CCN(c1ccccc1)S(=O)(=O)c1ccc2c(c1)N(C(C)=O)CCS2,x,-1%,x
Cc1ccc(-n2c3c(c(=O)[nH]c2=O)C(NC(=O)c2ccccc2C)(C(F)(F)F)C(=O)N3)cc1 (stereo not drawn),-4%,x,5%
CCc1ccc(OCC(=O)N/N=C(\C)c2ccc(O)cc2O)cc1,-9%,11µM*,u
CC(=O)Nc1cccc(NC(=O)c2cc(-c3cccnc3)nc3ccc(Br)cc23)c1,x,14µM*,x
COc1ccccc1-c1nnc(NC(=O)CCS(=O)(=O)c2ccccc2)o1,u,-4%,8.9µM*
COc1ccccc1CCC(=O)Nc1cccc(S(=O)(=O)N2CCCCCC2)c1,u,10µM*,-19%
Nc1nc(N2CCCCC2)c(C=O)c(N2CCCCC2)n1,-7%,11%,-10%
N[C@H](C(=O)O)[C@@H]1CC(Cl)=NO1,u,x,2µM*
COc1ccc(-c2csc(C(O)c3cccc(OC)c3)n2)cc1 (stereo not drawn),-14%,x,7%
C[C@H]1CCC/C=C/[C@@H]2C[C@H](O)C[C@H]2[C@H](O)[C@H](S(=O)c2ccc(O)cc2)CC(=O)O1 (stereo partly drawn),u,0.56µM*,u
CSC1=NC2(CCN(C(=O)NC3CCCCC3)CC2)N=C1c1ccc(C)cc1,-16%,x,-17%
CCOC(=O)c1ccc(-[n+]2c(-c3ccccc3)cc(-c3ccccc3)cc2-c2ccccc2)cc1,u,0.63µM*,i
CCOC(=O)Cc1csc(SCC(=O)Nc2cccc(Cl)c2)n1,-9%,-7%,x
Cc1ccc(Cl)cc1N1CCN(C(=O)C2CCN(S(C)(=O)=O)CC2)CC1,-7%,-14%,i
CN(Cc1cccc(Cl)c1Cl)C(=O)c1ccccc1SCC(=O)N1CCCC1,-19%,22µM*,-23%
CC1(C)OC2CC3C4CC(F)C5=CC(=O)C=CC5(C)C4C(O)CC3(C)[C@]2(C(=O)CO)O1 (stereo partly drawn),-19%,x,-5%
O=C(NC1CCCCCC1)C1CCC(CNS(=O)(=O)c2cccc3cccnc23)CC1 (stereo not drawn),-8%,x,-16%
C=C1C=C(C(F)F)n2ncc(C(=O)NCc3ccccc3OC)c2N1,-19%,x,-29%
SMILES,VACV Venus inh,HCV inh,VACV mCherry inh
NC(=O)c1ccc(N=Cc2ccc([N+](=O)[O-])s2)cc1,9%,u,-8%
O=S(=O)(c1ccc(F)cc1F)N1CCN(c2nc(-c3cccs3)nc3ccccc23)CC1,u,x,-15%
CCN(CC)Cc1ccc(Nc2ccnc3cc(Cl)ccc23)cc1O,-14%,x,i
CCN(CC)S(=O)(=O)c1ccc(NCCCn2ccnc2)c([N+](=O)[O-])c1,-22%,4%,-16%
Cc1nc([N+](=O)[O-])cn1CC(=O)c1ccc2c(c1)OCCCO2,-8%,x,-7%
Cc1cc(C)cc(NC(=O)c2ccc(CN3CCc4ccccc4C3)cc2)c1,-19%,u,u
COc1ccccc1NC(=O)CSCC(=O)N1c2ccccc2CCc2ccccc21,u,25µM*,-30%
O=[N+]([O-])c1ccc(N2CCN(C(=S)NCc3ccc(Cl)cc3)CC2)cc1,u,11µM*,-27%
COc1cc2c(NC3CCN(C)CC3)nc(N3CCCCC3)nc2cc1OCCCN(C)C,10µM*,x,u
O=C(CCCSc1nc(-c2ccco2)cc(C(F)(F)F)n1)Nc1ccc2c(c1)OCO2,u,4µM*,x
Cc1cc(/C=C\c2ccc3cc(N(C)C)ccc3[n+]2C)c(C)n1-c1ccccc1,i,1µM*,477%
NS(=O)(=O)c1ccc(Sc2nc3ccccc3s2)c([N+](=O)[O-])c1,u,22µM*,u
CCc1ccc(S(=O)(=O)c2nnn(-c3ccc(F)cc3)c2N)cc1,-8%[7.34 µM],x,-14%[7.34 µM]
CCOC(=O)c1cc2c(=O)n3ccccc3nc2n(C(C)C)c1=NC(=O)c1ccco1,-3%,-18%,-7%
CCN(CC)C(=O)Cn1c(=O)cc(C)c2c(C)nn(-c3cccc(Cl)c3C)c21,1%,x,-6%
COc1ccccc1CCC(=O)Nc1ccc(OC)c(S(=O)(=O)N2CCCCC2)c1,x,11µM*,x
CC(C)(C)OC(=O)N1CCC(c2c(C(=O)N3CCN(Cc4ccccc4)CC3)cnn2-c2cccc(Cl)c2)CC1,-14%,x,-16%
COc1ccc(N(CC(=O)NCC2CCCO2)C(=O)CCC(=O)Nc2cc(C)on2)cc1OC (stereo not drawn),-11%,8%,i
COc1ccccc1N1CCN(C(=O)CCS(=O)(=O)c2cc(Br)cc3c2N(C(=O)C2CC2)CC3)CC1,-4%,x,-17%
